Screening results: PubChem, several laboratories
Autofluor counter = compound fluorescence in toxin protease inhibitor counterscreen; compound autofluorescence counterscreen, microsphere flow cytometry; active compounds read high; fluorescence intensity (test concentration not listed); 360,000 compounds, 3.1% hits; AID 624483; in the data active means fluorescence intensity above about 16000; inconclusive means no clear call, values can overlap the other calls
BoNT F protease = inhibitors of Botulinum neurotoxin F light chain protease; Multiplex microsphere protease cleavage assay, flow cytometry; inhibition, % at 10 µM; 360,000 compounds, 0.22% hits; AID 588497; in the data active means inhibition above about 35%, passing the limit was not always enough; inconclusive means no clear call, values can overlap the other calls
SARS 3CLpro inh = SARS-CoV 3CLpro protease inhibition; AID 1706; P0C6X7; recombinant SARS-CoV 3CLpro, quenched FRET peptide cleavage; 290,000 compounds, 0.14% hits; inhibition, % at 6 µM; in the data active means inhibition above about 12%
BoNT A protease = blocks Botulinum neurotoxin A light chain protease. multiplex microsphere protease substrate cleavage, flow cytometry. inhibition, % at 10 µM. 360,000 compounds, 0.17% hits
Anthrax LF inh2 = blocks Bacillus anthracis lethal factor protease | P15917 | multiplex microsphere protease cleavage assay, LF | inhibition, % at 10 µM | 360,000 compounds, 0.12% hits
Target sequence (P15917 whole entry, looked up): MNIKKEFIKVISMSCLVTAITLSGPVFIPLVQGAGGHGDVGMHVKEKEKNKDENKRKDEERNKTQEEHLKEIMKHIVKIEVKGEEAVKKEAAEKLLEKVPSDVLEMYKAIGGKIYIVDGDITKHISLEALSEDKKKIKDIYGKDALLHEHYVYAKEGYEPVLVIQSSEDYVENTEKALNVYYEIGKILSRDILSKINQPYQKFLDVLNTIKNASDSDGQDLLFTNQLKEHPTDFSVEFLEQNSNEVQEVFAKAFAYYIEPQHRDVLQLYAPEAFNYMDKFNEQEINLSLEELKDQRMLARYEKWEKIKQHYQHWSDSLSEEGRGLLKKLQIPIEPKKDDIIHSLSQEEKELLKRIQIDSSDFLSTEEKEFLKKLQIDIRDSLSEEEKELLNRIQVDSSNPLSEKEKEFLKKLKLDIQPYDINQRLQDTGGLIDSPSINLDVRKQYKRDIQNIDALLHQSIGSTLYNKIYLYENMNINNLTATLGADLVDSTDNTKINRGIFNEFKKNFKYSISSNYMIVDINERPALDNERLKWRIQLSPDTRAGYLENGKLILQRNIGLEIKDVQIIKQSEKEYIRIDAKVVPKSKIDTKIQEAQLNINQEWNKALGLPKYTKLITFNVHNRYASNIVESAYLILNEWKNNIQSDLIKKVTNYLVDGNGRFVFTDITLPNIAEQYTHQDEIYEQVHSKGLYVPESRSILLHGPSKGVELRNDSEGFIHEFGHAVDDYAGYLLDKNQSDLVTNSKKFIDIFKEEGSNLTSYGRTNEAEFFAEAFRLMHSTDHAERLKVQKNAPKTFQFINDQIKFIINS
DUSP3 inh = blocks human VHR1 dual specificity phosphatase | P51452 | recombinant VHR phosphatase, pNPP absorbance | inhibition, % at 13.3 µM | 290,000 compounds, 0.52% hits | AID 1654; in the data active means inhibition above about 50%
Each line names hits and unclear results; the compound was inactive in the other large screens. Shown are actives, neighbours in structure and some others; about 3.9% of the full set was active somewhere. Unless noted, no stated cut-off is given here; in the data, active means inhibition above about 30%; inconclusive means no clear call, values can overlap the other calls; inactive means below that.

Cc1cc(-c2ccccc2)nc(N2CCC(C(=O)NCC3CCCCC3)CC2)n1	none (no result: Autofluor counter, BoNT F protease, BoNT A protease, Anthrax LF inh2, DUSP3 inh)
Cc1ccc(NC(=O)COC(=O)CNC(=O)c2ccc(Br)cc2)c(C)c1	none
Cn1c(=O)c2[nH]c(-c3cccnc3)nc2n(C)c1=O	Autofluor counter 21912
O=C(Nc1cccc(C(F)(F)F)c1)c1ccco1	Autofluor counter 23988
COC(=O)/C=C1\SC(N2CCOCC2)=C(c2ccc(OC)cc2)C1=O	none
O=C(NCc1ccco1)C1CCCN1C(=O)Nc1ccc(Br)cc1 (stereo not drawn)	none
CCOC(=O)C1CCCN(Cc2ccc(OC)c(OCc3ccccc3)c2)C1 (stereo not drawn)	none
CN(C(=O)CCNC(=O)Cn1cnc2ccccc2c1=O)c1ccccc1F	none
COc1cc(C(=O)N2CCCN(C)CC2)cc(OC)c1C	DUSP3 inh 56.9
O=C(O)CC(C(=O)O)N1C(=O)/C(=C/C=C/c2ccco2)SC1=S (stereo not drawn)	DUSP3 inh 54.3
CCCCNC(=O)COC(=O)c1ccccc1F	none
O=C(CSc1nnc(Cc2cccs2)n1Cc1ccco1)Nc1cccc(Cl)c1	Autofluor counter 22807
COc1ccc(CNc2oc(-c3cccc4ccccc34)nc2C#N)cc1	Autofluor counter 19935
O=C(Nc1ccc(NC(=O)C2CC2)cc1)c1cccs1	none
CC(=O)CCC(=O)OCC(=O)c1ccc(C(F)(F)F)cc1	none
C/C(Cc1ccccc1)=N\NC(=O)CNC(=O)c1cccc(Cl)c1	BoNT F protease inconclusive
Cc1ccc(-c2ccc(CCC(=O)O)n2CC2CCCO2)cc1 (stereo not drawn)	Autofluor counter 22736, BoNT A protease inconclusive
CCNC(=O)C1(c2ccccc2)CCCC1	none
CCOC(=O)c1c(C)[nH]c(C(=O)OCc2ccc(C)cc2)c1C	none
Cc1ccc(C(=O)NCc2ccco2)c(C)c1	none
Cc1noc(NS(=O)(=O)c2ccc(N/C=C/C(=O)c3ccncc3)cc2)c1C	Autofluor counter 16425, BoNT A protease inconclusive
CCCN(CCC)S(=O)(=O)c1ccc(NC(=O)Cc2cccs2)cc1	Autofluor counter 25405, BoNT A protease inconclusive
Cc1nnc(NC(=O)C2CCN(c3nnnn3-c3ccccc3)CC2)s1	Autofluor counter 21118, BoNT A protease inconclusive
CCOC(=O)c1cccc(C2=CC(=O)C[C@H](c3ccc(OC)c(OC)c3)C2)c1	none (no result: SARS 3CLpro inh, DUSP3 inh)
CCOC(=O)c1cc2c(C)n(-c3ccc(C)cc3)c(C)c2ccc1=O	Autofluor counter 22981
CCOC(=O)c1cc2c(C)n(-c3ccc(OCC)cc3)c(C)c2ccc1=O	none (no result: Autofluor counter, BoNT F protease, BoNT A protease, Anthrax LF inh2)
O=c1[nH]c(C2CCN(S(=O)(=O)c3ccc(C(F)(F)F)cc3)CC2)nc2c1nnn2Cc1ccccc1	none
Cc1cc2c(SCC(=O)NCC3CCCO3)ncnc2s1 (stereo not drawn)	none
O=C(Cn1nc(-c2ccccc2)ccc1=O)NCCCN1CCOCC1	none
COc1ccc(CC(=O)NCc2ccccc2Cl)cc1S(=O)(=O)N1CCOCC1	Autofluor counter 23297 (no result: DUSP3 inh)
C=CCOc1ccccc1/C=c1\sc2nc(=O)c(C)nn2c1=O	Autofluor counter 23330
Cc1ccc(NC(=O)CCC(=O)OCC(F)(F)C(F)F)cc1	Autofluor counter 21194, BoNT A protease inconclusive
CN(C)c1nc(N)ncc1-c1ccc(Oc2ccccc2)cc1	none
CC(C)C1C(=O)N(Cc2cn(CC3CCCCC3)nn2)CCS(=O)(=O)N1Cc1ccc(-c2ccccc2)cc1 (stereo not drawn)	none (no result: SARS 3CLpro inh, DUSP3 inh)
CN(C)c1nc2sc3c(c2c(=O)n1C)CC(C)(C)OC3	DUSP3 inh 59.6
O=C(CSc1nc2ccccc2s1)CSc1nc2ccccc2s1	none
COCC(C)n1c(SCc2cc(=O)n3cc(C)ccc3n2)nc2ccccc2c1=O (stereo not drawn)	none
Cc1ccc2oc3c(c(=O)c2c1)C(c1cccc(Br)c1)N(Cc1ccco1)C3=O (stereo not drawn)	Autofluor counter 18391
CCCC(=O)Nc1ccc(S(=O)(=O)Nc2cc(OC)nc(OC)n2)cc1	BoNT F protease inconclusive
Cc1cc(C)cc(NC(=O)CSc2nnc(-c3ccccc3C)o2)c1	Autofluor counter 19314, BoNT A protease inconclusive
O=C(Oc1c(-c2ccccc2)c(=O)n2c3c(cccc13)CC2)c1ccccc1	none
O=C(CSc1ncc(-c2ccccc2)n1C1CCCC1)N1CCc2ccccc21	none
O=C(CC1C(=O)NCCN1Cc1ccoc1)NCCCn1ncc2ccccc21 (stereo not drawn)	none
CC1(C)Cc2c(sc3nc(-c4ccccc4)n(N)c(=O)c23)CO1	none
COc1ccc(OCCNC(=S)Nc2cccc3ccccc23)cc1	Autofluor counter 22439
O=C1NCCCN1C1OC(CO)C(O)C1O (stereo not drawn)	none (no result: SARS 3CLpro inh, DUSP3 inh)
Clc1ccc(-c2nnsc2SCc2ccccc2)cc1	Autofluor counter 22947
Cc1sc2ncnc(SCC(=O)c3cccs3)c2c1C	Autofluor counter 16770
O=C(c1ccco1)N1CCN(C(=O)c2sccc2-c2ccccc2)CC1	Autofluor counter 20729
CCOC(=O)c1ccc(N2C(=O)c3n[nH]c(C)c3C2c2ccco2)cc1 (stereo not drawn)	none
Cc1ccc(C)c(N2CCN(C(=O)CCCn3c(=S)[nH]c4cc5c(cc4c3=O)OCO5)CC2)c1	Autofluor counter 17273
O=C(NCc1ccco1)c1cc(-c2ccc(F)cc2)on1	Autofluor counter 22220
CCOC(=O)c1c(C)c(C)n(Cc2ccc(OC)c(OC)c2)c1C	none
O=C(NC1CCCC1)c1csc2c1CCCC2	Autofluor counter 19286
CC(=O)C1C(c2ccccc2Cl)NC(=O)NC1(O)C(F)(F)F (stereo not drawn)	none
CC(C)NC(=O)C(=O)NCCCN1CCOCC1	none
Cc1c(C(=O)NCCO)sc2nc3n(c(=O)c12)CCC3	none
CCCCOc1ccc(-c2n[nH]c(=S)n2Cc2ccccc2)cc1	BoNT F protease 34
COc1ccc(NC(=O)CSc2nnc(-c3cccs3)n2N)c(OC)c1	none (no result: SARS 3CLpro inh, DUSP3 inh)
Cc1cc(C)nc(N2CCC(C(=O)NCc3cccs3)CC2)n1	Autofluor counter 23240, BoNT A protease inconclusive
COC(=O)c1ccc(NC(=O)c2cc[n+]([O-])cc2)cc1	none
CC(=O)NS(=O)(=O)c1ccc(NC(=O)c2ccccc2F)cc1	Autofluor counter 23846
CCCn1nnnc1-c1ccc(Cl)cc1	Autofluor counter 19416
COCCNC(=O)COc1coc(CN2CCN(Cc3ccccc3)CC2)cc1=O	none
O=C(Nc1ccnc(-c2cccnc2)n1)c1cccc(Cl)c1Cl	Autofluor counter 22659
COc1ccccc1NC(=O)COc1cccc(-n2cnnn2)c1	Autofluor counter 18765
